Tests used:
[1] = molecular target: Protein kinase C gamma type (Homo sapiens) (UniProt P05129); details: at 1 µM;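 further: each value is an averaged percent inhibition of the enzyme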
[2] = molecular target: T1, Protein kinase C iota type (Homo sapiens) (UniProt P41743); details: at 0.1 µM
T1 sequence (whole entry): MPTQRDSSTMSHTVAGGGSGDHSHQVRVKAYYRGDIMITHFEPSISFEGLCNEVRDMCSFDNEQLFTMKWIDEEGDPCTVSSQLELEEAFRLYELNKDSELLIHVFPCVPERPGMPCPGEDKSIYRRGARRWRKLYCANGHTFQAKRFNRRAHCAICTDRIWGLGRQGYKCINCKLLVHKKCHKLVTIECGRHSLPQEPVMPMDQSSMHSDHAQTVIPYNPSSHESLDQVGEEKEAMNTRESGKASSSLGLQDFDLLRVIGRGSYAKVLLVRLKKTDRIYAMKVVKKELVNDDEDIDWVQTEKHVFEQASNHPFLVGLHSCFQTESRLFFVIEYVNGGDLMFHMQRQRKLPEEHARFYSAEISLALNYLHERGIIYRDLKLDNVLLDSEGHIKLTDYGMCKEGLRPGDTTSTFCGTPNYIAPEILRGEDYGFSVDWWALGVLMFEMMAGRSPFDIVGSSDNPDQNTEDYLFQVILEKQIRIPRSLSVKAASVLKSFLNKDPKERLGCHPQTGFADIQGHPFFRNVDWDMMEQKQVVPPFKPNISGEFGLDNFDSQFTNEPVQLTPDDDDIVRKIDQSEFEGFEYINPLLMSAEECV

[3] = molecular target: T1, Protein kinase C iota type (Homo sapiens); details: at 1 µM
[4] = molecular target: Protein kinase C theta type (Homo sapiens) (UniProt Q04759); details: at 0.1 µM
[5] = molecular target: Protein kinase C theta type (Homo sapiens) (UniProt Q04759); details: at 1 µM
[6] = molecular target: Protein kinase C beta type (Homo sapiens) (UniProt P05771); details: at 0.1 µM
[7] = molecular target: Protein kinase C beta type (Homo sapiens) (UniProt P05771); details: at 1 µM
[8] = molecular target: T2, Serine/threonine-protein kinase D1 (Homo sapiens) (UniProt Q15139); details: at 0.1 µM
T2 sequence (whole entry): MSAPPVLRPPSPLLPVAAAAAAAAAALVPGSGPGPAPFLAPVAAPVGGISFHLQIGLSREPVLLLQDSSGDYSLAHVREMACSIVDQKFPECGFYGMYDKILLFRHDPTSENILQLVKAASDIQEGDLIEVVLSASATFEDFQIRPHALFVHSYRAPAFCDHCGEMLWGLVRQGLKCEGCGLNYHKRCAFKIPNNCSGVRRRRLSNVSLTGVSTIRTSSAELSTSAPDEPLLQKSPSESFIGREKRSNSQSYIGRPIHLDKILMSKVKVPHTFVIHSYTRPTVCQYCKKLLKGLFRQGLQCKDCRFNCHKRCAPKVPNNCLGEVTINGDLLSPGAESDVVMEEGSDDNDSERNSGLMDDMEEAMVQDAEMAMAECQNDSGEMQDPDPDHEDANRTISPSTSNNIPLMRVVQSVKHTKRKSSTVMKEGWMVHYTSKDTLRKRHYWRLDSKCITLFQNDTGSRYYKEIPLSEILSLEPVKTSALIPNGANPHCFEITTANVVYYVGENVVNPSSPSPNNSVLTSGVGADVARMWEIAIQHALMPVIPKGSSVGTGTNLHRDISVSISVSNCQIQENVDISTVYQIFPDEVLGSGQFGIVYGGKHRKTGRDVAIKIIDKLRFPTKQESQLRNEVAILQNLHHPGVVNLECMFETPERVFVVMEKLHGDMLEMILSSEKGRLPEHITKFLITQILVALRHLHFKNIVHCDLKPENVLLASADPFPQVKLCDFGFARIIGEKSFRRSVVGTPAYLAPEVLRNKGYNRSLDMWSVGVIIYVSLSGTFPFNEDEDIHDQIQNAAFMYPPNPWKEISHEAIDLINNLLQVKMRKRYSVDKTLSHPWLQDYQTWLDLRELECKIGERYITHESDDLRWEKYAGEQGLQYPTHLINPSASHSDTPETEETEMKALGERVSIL

[9] = molecular target: T2, Serine/threonine-protein kinase D1 (Homo sapiens); details: at 1 µM
[10] = molecular target: T3, Serine/threonine-protein kinase D2 (Homo sapiens) (UniProt Q9BZL6); details: at 0.1 µM
T3 sequence (whole entry): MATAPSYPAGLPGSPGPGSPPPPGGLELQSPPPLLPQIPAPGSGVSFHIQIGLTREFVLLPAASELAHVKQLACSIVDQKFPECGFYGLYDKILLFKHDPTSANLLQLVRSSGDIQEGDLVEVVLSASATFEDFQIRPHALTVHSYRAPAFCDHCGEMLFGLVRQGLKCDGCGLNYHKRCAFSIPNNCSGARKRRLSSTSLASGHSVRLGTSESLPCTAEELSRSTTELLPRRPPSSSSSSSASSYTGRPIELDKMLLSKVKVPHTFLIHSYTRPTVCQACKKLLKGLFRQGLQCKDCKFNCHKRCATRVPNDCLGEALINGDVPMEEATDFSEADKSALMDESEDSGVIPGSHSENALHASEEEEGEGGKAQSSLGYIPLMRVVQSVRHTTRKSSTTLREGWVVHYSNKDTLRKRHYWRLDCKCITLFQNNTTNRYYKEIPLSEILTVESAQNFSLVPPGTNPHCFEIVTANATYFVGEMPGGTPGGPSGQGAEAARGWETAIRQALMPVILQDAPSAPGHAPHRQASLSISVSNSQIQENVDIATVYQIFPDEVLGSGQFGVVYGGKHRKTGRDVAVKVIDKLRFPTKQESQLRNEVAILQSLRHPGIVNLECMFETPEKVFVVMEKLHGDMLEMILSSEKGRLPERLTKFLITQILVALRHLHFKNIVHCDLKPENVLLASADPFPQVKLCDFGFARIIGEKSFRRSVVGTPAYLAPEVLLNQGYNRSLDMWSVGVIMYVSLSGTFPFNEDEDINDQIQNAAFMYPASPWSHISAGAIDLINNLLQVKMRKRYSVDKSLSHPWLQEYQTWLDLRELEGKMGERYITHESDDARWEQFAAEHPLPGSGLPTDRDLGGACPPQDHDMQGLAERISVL

[11] = molecular target: T3, Serine/threonine-protein kinase D2 (Homo sapiens); details: at 1 µM
[12] = molecular target: T4, Serine/threonine-protein kinase D3 (Homo sapiens) (UniProt O94806); details: at 0.1 µM
T4 sequence (whole entry): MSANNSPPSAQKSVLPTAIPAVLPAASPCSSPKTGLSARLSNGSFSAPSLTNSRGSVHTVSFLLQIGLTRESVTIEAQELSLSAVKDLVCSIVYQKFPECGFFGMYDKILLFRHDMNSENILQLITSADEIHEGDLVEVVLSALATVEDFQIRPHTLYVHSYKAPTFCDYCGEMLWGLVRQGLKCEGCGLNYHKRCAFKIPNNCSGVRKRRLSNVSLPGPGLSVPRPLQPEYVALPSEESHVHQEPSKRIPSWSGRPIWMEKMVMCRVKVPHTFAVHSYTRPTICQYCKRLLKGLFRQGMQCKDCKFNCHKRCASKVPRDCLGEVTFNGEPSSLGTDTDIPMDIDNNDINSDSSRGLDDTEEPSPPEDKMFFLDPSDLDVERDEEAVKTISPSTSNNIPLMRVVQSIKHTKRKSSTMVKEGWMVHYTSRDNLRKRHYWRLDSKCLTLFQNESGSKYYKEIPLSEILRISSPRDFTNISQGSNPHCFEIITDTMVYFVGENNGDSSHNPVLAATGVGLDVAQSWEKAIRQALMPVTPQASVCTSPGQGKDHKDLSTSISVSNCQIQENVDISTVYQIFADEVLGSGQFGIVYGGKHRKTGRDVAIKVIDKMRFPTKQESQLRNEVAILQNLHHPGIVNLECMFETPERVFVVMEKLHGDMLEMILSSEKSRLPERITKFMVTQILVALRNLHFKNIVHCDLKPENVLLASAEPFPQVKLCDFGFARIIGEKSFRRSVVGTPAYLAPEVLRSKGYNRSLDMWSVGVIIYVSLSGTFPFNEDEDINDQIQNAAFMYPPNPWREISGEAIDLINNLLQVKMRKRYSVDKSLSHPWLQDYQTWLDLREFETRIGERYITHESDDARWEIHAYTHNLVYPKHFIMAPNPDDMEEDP

[13] = molecular target: T4, Serine/threonine-protein kinase D3 (Homo sapiens); details: at 1 µM
[14] = molecular target: T5, cGMP-dependent protein kinase 1 (Homo sapiens) (UniProt Q13976); details: at 0.1 µM
T5 sequence (whole entry): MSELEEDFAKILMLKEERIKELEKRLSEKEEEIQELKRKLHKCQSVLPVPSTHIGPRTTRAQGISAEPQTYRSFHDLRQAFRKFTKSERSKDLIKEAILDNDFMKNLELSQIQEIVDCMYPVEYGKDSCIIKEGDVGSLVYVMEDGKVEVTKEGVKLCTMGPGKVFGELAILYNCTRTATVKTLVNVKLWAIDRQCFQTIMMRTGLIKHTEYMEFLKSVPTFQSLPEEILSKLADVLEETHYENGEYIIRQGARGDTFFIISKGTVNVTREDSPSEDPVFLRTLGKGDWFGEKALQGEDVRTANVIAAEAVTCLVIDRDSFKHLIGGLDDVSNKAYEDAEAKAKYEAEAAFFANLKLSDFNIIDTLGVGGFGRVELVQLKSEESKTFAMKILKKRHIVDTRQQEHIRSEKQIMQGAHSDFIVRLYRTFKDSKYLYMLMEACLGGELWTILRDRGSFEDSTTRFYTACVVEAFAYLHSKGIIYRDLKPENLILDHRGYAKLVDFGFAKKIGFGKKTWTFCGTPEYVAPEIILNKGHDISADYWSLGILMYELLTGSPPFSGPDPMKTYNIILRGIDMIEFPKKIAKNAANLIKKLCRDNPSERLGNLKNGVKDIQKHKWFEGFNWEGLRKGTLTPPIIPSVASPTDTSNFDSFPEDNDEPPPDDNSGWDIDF

[15] = molecular target: T5, cGMP-dependent protein kinase 1 (Homo sapiens); details: at 1 µM
[16] = molecular target: T6, cGMP-dependent protein kinase 2 (Homo sapiens) (UniProt Q13237); details: at 0.1 µM
T6 sequence (whole entry): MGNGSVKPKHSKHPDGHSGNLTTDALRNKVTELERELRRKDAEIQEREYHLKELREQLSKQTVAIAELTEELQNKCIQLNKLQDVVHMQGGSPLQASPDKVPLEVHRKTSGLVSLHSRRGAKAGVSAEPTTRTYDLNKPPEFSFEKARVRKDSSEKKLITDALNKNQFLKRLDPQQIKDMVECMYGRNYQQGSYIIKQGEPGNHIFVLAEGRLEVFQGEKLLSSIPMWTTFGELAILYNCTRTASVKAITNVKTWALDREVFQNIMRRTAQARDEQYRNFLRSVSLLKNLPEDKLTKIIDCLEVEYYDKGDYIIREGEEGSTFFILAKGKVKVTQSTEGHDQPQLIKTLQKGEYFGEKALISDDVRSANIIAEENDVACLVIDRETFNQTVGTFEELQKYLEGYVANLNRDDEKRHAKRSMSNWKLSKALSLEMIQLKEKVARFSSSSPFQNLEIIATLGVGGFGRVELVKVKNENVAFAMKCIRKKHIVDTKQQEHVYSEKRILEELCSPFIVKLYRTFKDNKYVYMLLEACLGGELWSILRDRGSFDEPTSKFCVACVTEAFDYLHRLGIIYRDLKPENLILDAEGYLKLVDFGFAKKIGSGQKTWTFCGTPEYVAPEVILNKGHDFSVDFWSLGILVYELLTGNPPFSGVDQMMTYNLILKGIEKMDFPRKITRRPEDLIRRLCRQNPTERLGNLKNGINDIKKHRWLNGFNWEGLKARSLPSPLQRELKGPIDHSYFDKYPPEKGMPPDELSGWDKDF

[17] = molecular target: T6, cGMP-dependent protein kinase 2 (Homo sapiens); details: at 1 µM
[18] = molecular target: T7, cAMP-dependent protein kinase catalytic subunit PRKX (Homo sapiens) (UniProt P51817); details: at 0.1 µM
T7 sequence (whole entry): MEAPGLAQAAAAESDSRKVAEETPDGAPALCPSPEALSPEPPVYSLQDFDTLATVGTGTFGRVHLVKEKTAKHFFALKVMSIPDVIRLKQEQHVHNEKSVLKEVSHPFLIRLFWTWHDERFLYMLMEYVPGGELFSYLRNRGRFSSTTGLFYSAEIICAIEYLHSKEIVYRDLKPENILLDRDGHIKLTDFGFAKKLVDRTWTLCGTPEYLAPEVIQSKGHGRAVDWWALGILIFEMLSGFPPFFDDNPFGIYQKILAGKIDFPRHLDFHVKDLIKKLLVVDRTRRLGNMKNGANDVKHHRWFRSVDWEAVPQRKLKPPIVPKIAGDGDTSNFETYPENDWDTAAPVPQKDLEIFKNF

[19] = molecular target: T7, cAMP-dependent protein kinase catalytic subunit PRKX (Homo sapiens); details: at 1 µM
[20] = molecular target: Rho-associated protein kinase 1 (Homo sapiens) (UniProt Q13464); details: at 0.1 µM;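 further: values are mean percent inhibition of ROCK1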
Rho-associated protein kinase 1 (Homo sapiens), sequence (Q13464 2-1354 limits assumed): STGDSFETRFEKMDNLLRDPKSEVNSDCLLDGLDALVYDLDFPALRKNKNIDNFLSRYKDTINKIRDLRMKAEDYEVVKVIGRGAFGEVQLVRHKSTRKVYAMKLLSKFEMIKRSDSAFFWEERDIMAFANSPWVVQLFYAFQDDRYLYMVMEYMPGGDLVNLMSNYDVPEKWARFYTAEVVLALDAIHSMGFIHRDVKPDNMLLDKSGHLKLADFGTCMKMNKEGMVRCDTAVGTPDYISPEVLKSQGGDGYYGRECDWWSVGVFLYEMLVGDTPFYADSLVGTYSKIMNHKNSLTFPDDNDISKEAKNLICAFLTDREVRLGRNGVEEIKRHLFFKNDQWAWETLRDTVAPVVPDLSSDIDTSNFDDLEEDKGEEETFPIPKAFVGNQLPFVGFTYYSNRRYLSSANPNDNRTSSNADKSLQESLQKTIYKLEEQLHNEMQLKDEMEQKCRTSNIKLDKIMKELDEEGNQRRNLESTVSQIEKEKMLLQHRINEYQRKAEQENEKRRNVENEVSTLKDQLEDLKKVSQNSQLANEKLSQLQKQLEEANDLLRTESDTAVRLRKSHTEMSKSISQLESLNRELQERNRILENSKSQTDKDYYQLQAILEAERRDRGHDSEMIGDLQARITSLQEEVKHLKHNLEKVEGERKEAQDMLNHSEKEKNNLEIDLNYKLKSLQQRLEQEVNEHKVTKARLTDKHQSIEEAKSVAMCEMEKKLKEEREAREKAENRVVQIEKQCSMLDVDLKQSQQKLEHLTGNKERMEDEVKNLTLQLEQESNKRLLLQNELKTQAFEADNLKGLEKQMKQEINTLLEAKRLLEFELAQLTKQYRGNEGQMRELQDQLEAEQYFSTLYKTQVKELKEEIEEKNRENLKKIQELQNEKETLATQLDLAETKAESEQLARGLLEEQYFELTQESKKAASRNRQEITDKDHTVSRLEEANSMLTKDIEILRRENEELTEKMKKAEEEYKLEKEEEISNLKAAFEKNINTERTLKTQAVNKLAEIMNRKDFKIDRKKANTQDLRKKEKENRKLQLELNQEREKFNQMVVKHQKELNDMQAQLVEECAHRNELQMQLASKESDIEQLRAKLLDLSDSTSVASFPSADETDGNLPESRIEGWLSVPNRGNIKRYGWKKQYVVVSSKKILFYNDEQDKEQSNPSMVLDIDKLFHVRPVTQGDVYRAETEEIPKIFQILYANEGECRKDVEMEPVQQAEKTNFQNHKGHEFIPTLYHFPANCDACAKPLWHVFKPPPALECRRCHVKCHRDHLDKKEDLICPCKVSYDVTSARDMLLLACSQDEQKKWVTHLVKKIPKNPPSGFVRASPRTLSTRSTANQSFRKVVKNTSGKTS

Protein kinase C beta type (Homo sapiens), sequence (P05771 2-671 limits assumed): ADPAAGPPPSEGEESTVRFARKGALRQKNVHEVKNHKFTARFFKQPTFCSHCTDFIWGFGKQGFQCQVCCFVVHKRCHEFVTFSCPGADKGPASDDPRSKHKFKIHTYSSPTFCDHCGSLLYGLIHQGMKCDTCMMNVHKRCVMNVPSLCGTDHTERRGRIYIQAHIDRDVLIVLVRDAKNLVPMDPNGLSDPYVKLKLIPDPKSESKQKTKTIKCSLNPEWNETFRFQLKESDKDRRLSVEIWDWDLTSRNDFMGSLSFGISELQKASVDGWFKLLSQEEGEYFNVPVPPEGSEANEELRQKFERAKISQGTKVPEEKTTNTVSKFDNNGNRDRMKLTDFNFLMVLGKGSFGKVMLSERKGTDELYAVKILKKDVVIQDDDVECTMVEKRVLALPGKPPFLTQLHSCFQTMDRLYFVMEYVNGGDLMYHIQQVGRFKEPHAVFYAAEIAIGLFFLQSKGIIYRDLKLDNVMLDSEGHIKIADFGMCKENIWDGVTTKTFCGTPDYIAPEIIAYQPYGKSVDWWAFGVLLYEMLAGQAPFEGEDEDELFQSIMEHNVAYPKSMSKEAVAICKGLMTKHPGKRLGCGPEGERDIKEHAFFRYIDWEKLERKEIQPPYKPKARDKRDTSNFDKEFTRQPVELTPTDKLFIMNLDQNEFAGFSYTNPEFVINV
Protein kinase C theta type (Homo sapiens), sequence (Q04759 whole entry, looked up): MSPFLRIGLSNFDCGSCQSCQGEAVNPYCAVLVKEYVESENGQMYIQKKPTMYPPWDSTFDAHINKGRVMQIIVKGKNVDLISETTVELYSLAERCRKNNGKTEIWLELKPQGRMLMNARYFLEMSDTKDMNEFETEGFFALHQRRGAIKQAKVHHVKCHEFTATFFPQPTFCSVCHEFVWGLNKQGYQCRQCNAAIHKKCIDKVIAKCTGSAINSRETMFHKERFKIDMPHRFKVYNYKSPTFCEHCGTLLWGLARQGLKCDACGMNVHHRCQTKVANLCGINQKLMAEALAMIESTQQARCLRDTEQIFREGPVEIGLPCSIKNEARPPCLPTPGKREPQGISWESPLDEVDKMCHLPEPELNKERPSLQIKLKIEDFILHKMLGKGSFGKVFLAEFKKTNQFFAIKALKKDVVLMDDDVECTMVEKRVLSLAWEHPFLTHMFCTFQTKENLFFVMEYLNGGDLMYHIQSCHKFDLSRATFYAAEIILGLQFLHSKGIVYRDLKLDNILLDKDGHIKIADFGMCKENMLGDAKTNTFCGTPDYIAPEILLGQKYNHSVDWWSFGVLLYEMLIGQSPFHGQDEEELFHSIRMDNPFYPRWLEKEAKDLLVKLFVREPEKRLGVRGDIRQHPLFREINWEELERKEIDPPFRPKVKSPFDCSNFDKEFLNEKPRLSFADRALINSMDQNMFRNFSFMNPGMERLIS

| SMILES | inhibition [1] [%] | inhibition [2] [%] | inhibition [3] [%] | inhibition [4] [%] | inhibition [5] [%] | inhibition [6] [%] | inhibition [7] [%] | inhibition [8] [%] | inhibition [9] [%] | inhibition [10] [%] | inhibition [11] [%] | inhibition [12] [%] | inhibition [13] [%] | inhibition [14] [%] | inhibition [15] [%] | inhibition [16] [%] | inhibition [17] [%] | inhibition [18] [%] | inhibition [19] [%] | inhibition [20] [%] |
| --- | --- | --- | --- | --- | --- | --- | --- | --- | --- | --- | --- | --- | --- | --- | --- | --- | --- | --- | --- | --- |
| CCS(=O)(=O)c1ccc(OC)c(Nc2ncc(-c3ccccc3Cl)o2)c1 | 5.15 | 0.15 | -1.52 | -0.01 | 2.29 | -0.13 | 2.01 | 1.52 | 1.41 | 1.21 | 1.98 | 0.34 | 0.32 | 1.27 | 3.79 | 0.72 | 2.95 | 0.64 | 0.38 | -0.11 |
| NS(=O)(=O)c1ccc(N/N=C2\C(=O)Nc3ccc(-c4cnco4)cc32)cc1 | 4.1 | 1 | 0.97 | 1.05 | 2.96 | 0.38 | 1.12 | -1.79 | 12.6 | -0.15 | 9.15 | -1.69 | 7.39 | 2.42 | 4.22 | 1.06 | 12.7 | 1.53 | 1.83 | 6.06 |
| COc1cccc(-n2cnc3c(N/N=C/c4ccncc4)ncnc32)c1 | 3.14 | 0.58 | -0.97 | 0.62 | 4.42 | 2.34 | 2.1 | -2.1 | -5.45 | -4.34 | -5.5 | -3.34 | -4.97 | 0.67 | 3.77 | 3.29 | 4.98 | 1.92 | 5.16 | 0.59 |

Reference: ChEMBL document CHEMBL1961873, “Compounds: GSK PKIS; Assays: Nanosyn kinase panel” (2012)
